Compound activity deposited in PubChem by National Center for Advancing Translational Sciences (NCATS).
Only some compounds are listed: those with a hit (about 19% of all), similar ones and a draw of the others.
DT40 TDP1 CPT – DT40-hTDP1 cell growth loss with CPT; AID 686979; chicken DT40 Tdp1-/-;hTDP1 cells + 20 nM CPT, ATP luminescence, 48 h; Potency, µM (series often up to 46.2 µM), actives largely listed as inhibitors; 420,000 tested, 12% active; also: nearly all actives have a fitted effect of over 55% in size
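Chicken DT40 Tdp1-/- cells stably complemented with human TDP1 were seeded at 400 cells/well in medium containing 20 nM camptothecin, exposed to pin-transferred compounds, and grown at 37 °C for at least 48 hr. Viability was read as ATP luminescence.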
TDP1 cell noCPT – qHTS for Inhibitors of human tyrosyl-DNA phosphodiesterase 1 (TDP1): qHTS in cells in absence of CPT | DT40 Tdp1-/- hTDP1 cells, no CPT, ATP luminescence, 48 h | Potency, µM (top dose mostly 46.2 µM), hits mostly inhibitors | 420,000 tested, 15% active; also: nearly all actives have a fitted effect of over 55% in size
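Stably hTDP1-transfected Tdp1-null chicken DT40 cells were treated with library compounds minus camptothecin and grown for at least 48 hr at 37 °C, after which cellular ATP was quantified by luminescence.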
HT1080 IDH1KD tx – toxicity to HT-1080 IDH1 knockdown cells (counter line) | HT-1080 IDH1 knockdown viability, ATP luminescence, 48 h | Potency, µM (titrated, usually from 46.1 µM), usual class: cytotoxic | 360,000 tested, 2% active
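After a 2 h attachment period, IDH1KD HT-1080 cells took pin-transferred compound for 48 h at 37 °C; ATP-based luminescence after 10 min room-temperature reagent incubation reported viability.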
HT1080-NT tox – kills 2HG-producing HT-1080-NT fibrosarcoma cells; Potency, µM (series often up to 46.1 µM), most hits filed as cytotoxic; HT-1080-NT fibrosarcoma viability, CellTiter-Glo ATP luminescence, 48 h; AID 686970; 360,000 tested, 1.6% active;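 also: NT is the 2HG producing partner of a matched IDH1 knockdown line; nearly all actives have a fitted effect of over 55% in size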
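Viability of the 2HG-overproducing fibrosarcoma line after 48 hours of compound exposure at 37 degrees C was determined by luminescence with CellTiter-Glo, and concentration-effect curves were then fitted and categorized.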
IL-1B inflam inh – inhibitors of inflammasome signaling (IL-1 beta secretion); 360,000 tested, 4.7% active; THP-1 LPS/ATP IL-1B secretion, AlphaLISA, 16 h; hits give low values; activity change, % at 57.5 µM; in the data active = activity change below about -50%; inconclusive = mostly about -30% to -49%
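THP-1 cells pretreated 1 hr with compounds (up to 57.5 uM final), then stimulated with LPS (250 ng/mL final) plus ATP (1.25 mM final); secreted IL-1B measured by AlphaLISA after 16 hr, decreased signal indicating inhibition.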
Hits are given with their value; n = inactive; u = inconclusive; x = not tested or not shown; ! = not active in a repeat; [ ] = dose if it differs, or a comment. Unless noted, calls follow the shape of the dose curve; as a rule, active = well fitted curve in the direction sought with a large enough effect; inconclusive = small, poorly fitted or top-dose-only effect, or another doubt; inactive = no such curve, though single readings can be large; an effect the other way counts as inactive or inconclusive.

SMILES	DT40 TDP1 CPT	TDP1 cell noCPT	HT1080 IDH1KD tx	HT1080-NT tox	IL-1B inflam inh
Cc1ccc(C(=O)NCc2ccc(F)cc2)cc1NC(=O)c1nsc2ccccc12	u	23µM	x	x	x
O=C(COc1ccccc1[N+](=O)[O-])NCC1(N2CCOCC2)CCCCC1	u	21µM	n	n	n
CCN(CCCNC(=O)c1cc2c(=O)n(CC)c3ccccc3c2s1)c1ccccc1	u	18µM	x	x	x
CC(=O)Nc1ccc(S[C@@H](CCN2CC[C@H](C(C)(C)C)CCC2=O)c2ccccc2)cc1	21µM	18µM	u	n	-74
Cc1cc(C(=O)CSc2nc3ccc(Cl)cc3[nH]2)c(C)n1Cc1ccco1	21µM	18µM	n	n	n
CCOc1ccc(S(=O)(=O)N(C)c2ccc(OCC(=O)Nc3nc4ccccc4s3)cc2)cc1	12µM	9.2µM	6.5µM	n	n
COc1ccc(Cc2c(-c3ccc(C)cc3)nc3ccc(Cl)cn23)c(C)c1	23µM	23µM	u	u	n
Cc1ccc(CN2C(=O)CCC2(C)c2nnnn2Cc2ccccc2)cc1 (stereo unspecified)	n	n	n	n	n
CCc1ccc(NCCC(=O)c2ccc(Br)cc2)cc1	u	u	n	n[9.24 µM]	n
CCOc1ccc(CNC(=O)C2CCN(C(=O)N3CC(C)Oc4ccccc43)CC2)cc1 (stereo unspecified)	u	u	n	n	n
O=C(Cc1ccccc1[N+](=O)[O-])c1ccc2c(c1)OCO2	n	n	n	n	n
Cc1cccc(C)c1NC(=O)CS(=O)(=O)c1nc(-c2ccc(Cl)cc2)cn1-c1ccccc1	9.2µM	16µM	x	x	x
COC(=O)c1cccc(C(=O)NCc2nc(-c3cccc(NC(=O)c4ccoc4C)c3)oc2C)c1	n[9.04 µM]	21µM	x	x	x
O=C(c1cc(COc2ccc(F)c(F)c2)on1)N1CCN(C/C=C/c2ccccc2)CC1	u	26µM	u	u	n
O=C(Nc1ccc(Cl)cc1Cl)c1cc(S(=O)(=O)N2CCN(c3ccccc3F)CC2)ccc1F	9.2µM	8.2µM	x	x	x
COc1ccc(-c2cc3nc(-c4ccc(Br)cc4)cc(C(F)(F)F)n3n2)cc1	n	n	x	x	x
O=C(COC(=O)Cn1cnc2ccccc21)Nc1cc(S(=O)(=O)N2CCOCC2)ccc1Cl	n	n	n	n	n
COc1ccc(C(=O)NC(=S)Nc2ccccc2F)cc1	n	n	n	n	n
CC(C)CCOc1ccc(C(=O)NN2C(=O)NC3(CCCCC3)C2=O)cc1	u	u	n	n	n
COc1cccc(OC)c1OCCNCC1COc2ccccc2O1 (stereo unspecified)	15µM!	u	u	n	n
c1ccc(CN(Cc2ccccc2)C(c2ccnc3ccccc23)c2nnnn2-c2ccc3c(c2)OCCO3)cc1 (stereo unspecified)	u	23µM	n	n	n
C=CCn1c(SCC(=O)c2ccccc2)nnc1-c1cc2ccccc2o1	23µM	u	n	n	n
NC(=O)c1nsc(C(=O)N(c2ccccc2)C(C(=O)NCC2CCCO2)c2ccc(F)cc2)c1N (stereo unspecified)	u	u	n	n	n
Cn1ccc(C(=O)Oc2ccc(C(=O)Nc3ccc(F)cc3F)cc2)n1	n	n	n	n	n
COc1ccccc1CN1CCCC2(CCN(C(=O)c3cccc(F)c3)CC2)C1	n	n	x	x	x
SMILES	DT40 TDP1 CPT	TDP1 cell noCPT	HT1080 IDH1KD tx	HT1080-NT tox	IL-1B inflam inh
CCCCN(CCCNC(=O)CN1C(=O)COc2ccc(S(=O)(=O)N3CCC(C)CC3)cc21)Cc1ccccc1	u	u	n	n	n
CC1CCN(Cc2c(C(=O)N/N=C/c3ccc(C(F)(F)F)cc3)nnn2-c2nonc2N)CC1	u	u	26µM	u	n
Cc1cc(C)cc(-n2c(C)c3c(C)nnc(C)c3c2C)c1	8.2µM	7.31µM	n	n	n
Cc1ccc(-c2nc(SCC(=O)c3c(N)n(C)c(=O)n(C)c3=O)n[nH]2)cc1	n	n	n	n	n
COc1ccccc1OC(C)C(=O)N(Cc1ccco1)C1CCS(=O)(=O)C1 (stereo unspecified)	n	n	n	n	n
CN(CC(=O)Nc1ccc(SC(F)F)cc1)C1CCCCC1	n	n	n	n	n
Cc1nn(C)cc1S(=O)(=O)N1CCCCC1C (stereo unspecified)	n	n	n	n	n
CCOc1ccc(-n2nc(CO)c(C(=O)NCCCc3ccccc3)n2)cc1	15µM	23µM	x	x	x
COc1ccc(CC(=O)Oc2ccc(Cl)cc2Br)cc1S(=O)(=O)N1CCOCC1	n	n	n	n	n
COc1cc2[nH]c(=S)n(NC(=O)c3ccccc3)c(=O)c2cc1OC	n	n	n	n	n
COc1ccc2c3c([nH]c2c1)[C@H]1C[C@H]2[C@H](C[C@@H](O)[C@H](OC)[C@H]2C(=O)O)CN1CC3	u	u	u	u	-82
CC(C)C(=O)NC(=S)/C=C1/N(C)c2ccccc2C1(C)C	18µM	8.2µM	u	n	n
COc1ccc(C2C3=C(CC(C)(C)CC3=O)Nc3cc4c(cc32)OCO4)cc1 (stereo unspecified)	n	n	n	n	-60.0
Cc1ccc(S(=O)(=O)N2CCN=C2SCc2ccc(Cl)c(Cl)c2)cc1	n	n	n	n	n
COc1cc(OC)c(/C=C/c2ccc3ccccc3[n+]2C)c(OC)c1	0.1µM	0.1µM	x	x	x
CN1CCN(c2ncc3nc(-c4cccs4)c(=O)n(C[C@H]4CCCO4)c3n2)CC1	11.6µM	5.17µM	x	x	x
COc1ccc(-n2nnnc2S(=O)(=O)Cc2ccc(C(=O)O)cc2)cc1	14.6µM	16.4µM	7.94µM	14.1µM	-86.5
COc1cccc(C(=O)Nc2cccc(-c3ccc(N4CCOCC4)nn3)c2)c1	n	u	n	n	n
O=[N+]([O-])c1cc(S(=O)(=O)C(F)(F)F)ccc1NCC1CCCO1 (stereo unspecified)	n	n	n	n	n
CCN1CCCC1CNc1ncnc2c1[nH]c1ccc(Cl)cc12 (stereo unspecified)	u	u	u	14.6µM	-110.0
Cn1c(=O)c(-c2cccs2)nc2cnc(N3CCNCC3)nc21	n	n	x	x	x
Cc1ccc(/C=C(\C#N)C(=O)Nc2cccc(Br)c2)o1	n	n	x	x	x
COc1ccc2[nH]c(C(=O)O)c(CCNC(=O)/C=C/c3ccc(O)c(OC)c3)c2c1	n	n	n	n	n
